The record followed here is PubChem BioAssay.

Assay [1] can be described thus: liver-stage malaria parasite growth inhibition, primary screen, cell-based, HepG2, luciferase luminescence, HepG2 viability (AID 624349; in the data active = parasite load remaining mostly below about 12%, no sharp cut-off; inactive = mostly above about 10%;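 note: 100% = mean of DMSO negative control wells on the same plate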). The following applies: P. berghei liver stage in HepG2, luciferase luminescence, concentration not given here; parasite load remaining: stronger effect = lower value; viability: measured here: HepG2 viability without parasites.
The nature of assay [2]: kinase inhibitors against Plasmodium liver-stage infection, cell-based, known kinase inhibitor set, luminescence, hepatoma host viability (AID 624392).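 Note: infected cells incubated roughly two days before readout.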 The following applies: Plasmodium liver stage in hepatoma cells, luciferase luminescence, concentration not given here; liver cell % of control: measured here: host liver cell viability; parasite % of control: stronger effect = lower value.

Assay [3] in a line: Cy5 fluorescence interference with SSB-bound oligo, artefact control for HCV NS3 helicase inhibitor project, biochemical, NIH Clinical Collection, E. coli SSB (AID 743268).
The subject of assay [4] is Hepatitis C virus NS3 helicase. Briefly: HCV NS3 helicase inhibitors, primary screen, biochemical, fluorescence polarization, NIH Clinical Collection (AID 743270). The note with it: NS3 helicase binding to Cy5-dT15 DNA, stronger effect = higher value, concentration not given here. On the technique in general: Polarisation of emitted light reports the rotation of a fluorescent probe.

Assay [5] has as its target Single-stranded DNA-binding protein (Escherichia coli (strain K12)) (UniProt P0AGE0). Briefly: E. coli SSB displacement from DNA, counter-screen for HCV NS3 helicase inhibitor project, biochemical, fluorescence polarization, NIH Clinical Collection (AID 743271; in the data active = inhibition above about 28%). The following applies: stronger effect = higher value, concentration not given here. On the technique in general: A counterscreen serves to expose hits that act by an unwanted route or on another target.

Assay [6] can be described thus: fluorescence interference in NS3h assay format, artefact control for HCV NS3 helicase inhibitor project, biochemical, NIH Clinical Collection (AID 743272).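 Note: HCV NS3 helicase with a Cy5 labelled single stranded DNA probe.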 The following applies: fluorescence interference counterscreen, stronger effect = lower value.

The source made the active and inactive calls. Unless noted, the rule behind the calls is not given here.

As for `COc1cc2ncnc(Nc3ccc(NC(=O)c4ccccc4)cc3)c2cc1OC`, in assay [1], the parasite load remaining is 41.1% (inactive) and the viability (usually a read-out of living cells in per cent, often relative to untreated cells) stood at 100%.
`O=C1NC(=O)c2c1c1c3ccccc3[nH]c1c1[nH]c3cc(Br)ccc3c21`: in assay [1], the parasite load remaining was 60.6% (inactive) and the viability amounted to 160%.
On to `CC(=O)c1ccc(N2CCOCC2)cc1O`, for which, in assay [1], the parasite load remaining is 38.3% (inactive) and the viability was found to be 110%.
Take `NCCNc1ncc(C(N)=O)c(Nc2cccc(C(F)(F)F)c2)n1`: in assay [1], the parasite load remaining was 37.1% (inactive) and the viability is 76.9%.
The matching figures for `O=C1C(Cl)=C(N2C(=O)CCC2=O)C(=O)c2ccccc21`: 34.2% (inactive) and 76.3%.
Take `CCOc1nc(NC(=O)Cc2cc(OC)ccc2OC)cc(N)c1C#N`: in assay [1], the parasite load remaining was 37.8% (inactive) and the viability was found to be 72.7%.
Turning to `O=C(Nc1cccc(-c2csc(Nc3cccc(C(F)(F)F)c3)n2)c1)c1cc([N+](=O)[O-])cc(C(F)(F)F)c1`, in assay [2], the liver cell % of control came out at 98.5% and the parasite % of control was 79.7% (inactive).
As to `CCN1CCN(Cc2ccc(NC(=O)c3cc(NC(=O)C4=NN(c5ccccc5)C(=O)C4)cc(OC)c3)cc2C(F)(F)F)CC1`, in assay [2], the liver cell % of control is 100% and the parasite % of control is 110% (inactive).
For the compound `CC[C@@H](CO)Nc1nc(NCc2ccc(-c3ccccn3)cc2)c2ncn(C(C)C)c2n1`, in assay [1], the parasite load remaining is 181% (inactive) and the viability came to 75.3%.
For the compound `O=C(Nc1ccc(-c2csc(Nc3ccccc3)n2)cc1)c1cc([N+](=O)[O-])cc(C(F)(F)F)c1`, in assay [2], the liver cell % of control turned out to be 102% and the parasite % of control was 102% (inactive).
The matching figures for `NC1=NC(=O)C(=Cc2cccc(-c3ccc(S(N)(=O)=O)cc3)c2)S1`: 98% and 377% (inactive).
Regarding `C=CC(=O)Nc1cccc(Oc2cc(Cl)nc3[nH]ccc23)c1`, in assay [2], the liver cell % of control came out at 101% and the parasite % of control is 63.5% (inactive).
For the compound `CSc1nc(-c2ccnc(NC(C)c3ccccc3)c2)c(-c2ccc(F)cc2)[nH]1` (stereo unspecified), in assay [1], the parasite load remaining is 53.6% (inactive) and the viability is 77.8%.
Turning to `Nc1cc(Nc2ccc(S(N)(=O)=O)cc2)ncn1`, in assay [1], the parasite load remaining is 48.4% (inactive) and the viability stood at 133%. Besides, in assay [2], the liver cell % of control stood at 97.7% and the parasite % of control is 145% (inactive).
Consider `COc1cc2ncnc(Nc3cccc(O)c3)c2cc1OC`, for which, in assay [1], the parasite load remaining was 52.5% (inactive) and the viability was 68.3%.
With `CCN1CCN(Cc2ccc(NC(=O)c3ccc(C)c(NC(=O)c4csc(-c5ccncc5)n4)c3)cc2C(F)(F)F)CC1`, in assay [2], the liver cell % of control came to 99.6% and the parasite % of control was 126% (inactive).
Turning to `O=C1C(C2=C3C(=Nc4ccccc43)/C(=C\c3ccc(O)cc3)C2=O)=C2C(=Nc3ccccc32)/C1=C\c1ccc(O)cc1`, in assay [1], the parasite load remaining was 52% (inactive) and the viability stood at 71.2%.
For the compound `CCN1CCN(Cc2ccc(NC(=O)c3ccc(C)c(NC(=O)c4cc(-c5ccc(Br)cc5)n[nH]4)c3)cc2C(F)(F)F)CC1`, in assay [2], the liver cell % of control amounted to 90.4% and the parasite % of control was 208% (inactive).
As for `CC(=O)O/N=C1\C(c2c(O)[nH]c3cc(Br)ccc23)=Nc2ccccc21`, in assay [1], the parasite load remaining was 14.7% (inactive) and the viability worked out at 97.9%.
Turning to `NC(=O)Nc1cc(-c2ccccc2)sc1C(N)=O`, in assay [1], the parasite load remaining was 74.4% (inactive) and the viability was 163%.
Take `O=C(O)/C=C/c1cc(Br)c(Br)c(Br)c1Br`: in assay [1], the parasite load remaining was 36.5% (inactive) and the viability came to 98.8%.
In the case of `CCN1CCN(Cc2ccc(NC(=O)c3ccc(C)c(NC(=O)c4ccno4)c3)cc2C(F)(F)F)CC1`, in assay [2], the liver cell % of control was determined as 100% and the parasite % of control is 100% (inactive).
As to `O=c1[nH][nH]c2nnc(-c3c(-c4ccccc4)nn4ccccc34)cc12`, in assay [1], the parasite load remaining was 41.8% (inactive) and the viability is 101%.
As to `NC(=O)Nc1sc(-c2ccccc2)cc1C(N)=O`, in assay [1], the parasite load remaining was 55.2% (inactive) and the viability was found to be 90.8%. Moreover, in assay [2], the liver cell % of control amounted to 111% and the parasite % of control is 316% (inactive).
For the compound `O=C(Nc1cccc(-c2csc(Nc3cccc(C(F)(F)F)c3)n2)c1)c1ccccc1`, in assay [2], the liver cell % of control is 97.7% and the parasite % of control was 68.7% (inactive).
With `CCCCc1c(-c2ccc(OC)cc2)[nH]c2nccnc12`, in assay [1], the parasite load remaining was 34.8% (inactive) and the viability was 106%.
Turning to `O=C1Nc2ccc(Br)cc2/C1=C/c1cc2c([nH]1)CCCC2`, in assay [1], the parasite load remaining is 44.1% (inactive) and the viability was found to be 66.2%.
`CCN1C(=O)CC(C(C)C)N(C2CCCC2)c2nc(Nc3ccc(C(=O)NC4CCN(C)CC4)cc3OC)ncc21` (stereo unspecified): in assay [2], the liver cell % of control was determined as 102% and the parasite % of control is 87.6% (inactive).
On to `N#CCCc1ccc2c(c1)-c1[nH]c3ccc([N+](=O)[O-])cc3c1CC(=O)N2`, for which, in assay [1], the parasite load remaining was 64.4% (inactive) and the viability was determined as 120%.
With `COc1cc(O)c2c(c1)oc(=O)c1c3cc(O)c(O)cc3oc21`, in assay [2], the liver cell % of control came out at 107% and the parasite % of control was 36.8% (inactive).
On to `CC[C@H]1OC(=O)[C@H](C)C(=O)[C@H](C)[C@@H](O[C@@H]2O[C@H](C)C[C@H](N(C)C)[C@H]2O)[C@](C)(OC)C[C@@H](C)C(=O)[C@H](C)[C@@H]2N(CCCCn3cnc(-c4cccnc4)c3)C(=O)O[C@@]21C`, for which, in assay [1], the parasite load remaining was 32.3% (inactive). Besides, in assay [1], the viability came to 63.9%. In addition, the values for the fluorescence ratio in assay [3] and in assay [6] were 0.97 (inactive) and 0.92 (inactive), respectively. Moreover, the inhibition (usually the relative decrease from the control value, in per cent) is -9.83% (inactive) in assay [4] and 1.18% (inactive) in assay [5].
Take `O=C(Nc1ccc(-c2csc(Nc3ccccc3)n2)cc1)c1cccc(C(F)(F)F)c1`: in assay [2], the liver cell % of control was 99.8% and the parasite % of control was 99.4% (inactive).
As to `Cn1sc(=O)n(Cc2ccccc2)c1=O`, in assay [1], the parasite load remaining was 33% (inactive) and the viability is 94.4%.
Regarding `CCN1CCN(Cc2ccc(NC(=O)c3cc(NC(=O)c4nccnc4N)cc(OC)c3)cc2C(F)(F)F)CC1`, in assay [2], the liver cell % of control is 98.4% and the parasite % of control is 64.5% (inactive).
Consider `O=Nc1c(-c2c(O)[nH]c3ccc(I)cc23)[nH]c2ccccc12`, for which, in assay [1], the parasite load remaining was 33.7% (inactive) and the viability worked out at 156%.
For `Cc1ccc(C(=O)Nc2cccc(C(F)(F)F)c2)cc1Nc1ccccn1`, in assay [2], the liver cell % of control came to 95% and the parasite % of control was 54.6% (inactive).
As to `NS(=O)(=O)c1ccc(N=Nc2c(O)[nH]c3ccc(Br)cc23)cc1`, in assay [1], the parasite load remaining was 34% (inactive) and the viability was determined as 161%.
On to `OCC(O)CCO/N=C1/C(c2c(O)[nH]c3ccccc23)=Nc2ccccc21` (stereo unspecified), for which, in assay [1], the parasite load remaining is 25.4% (inactive) and the viability was found to be 80.9%.
With `Cc1ccc(C(=O)Nc2cccc(C(F)(F)F)c2)cc1NC(=O)c1nccn1C`, in assay [2], the liver cell % of control was 99.8% and the parasite % of control is 33.1% (inactive).
`CC(C)n1cnc2c(NCc3ccccc3)nc(NCCCO)nc21`: in assay [1], the parasite load remaining was 34.6% (inactive) and the viability came to 118%.
As to `CC(C)C(CO)Nc1nc(Nc2cc(C(=O)O)cc(C(=O)O)c2)c2ncn(C(C)C)c2n1` (stereo unspecified), in assay [2], the liver cell % of control turned out to be 107% and the parasite % of control is 38% (inactive).
In the same order, the values of `NS(=O)(=O)c1ccc(-c2ccc(C=C3C(=O)c4ccccc4C3=O)o2)cc1` are 102% and 96.4% (inactive).
For `O=C1Cc2c([nH]c3ccc([N+](=O)[O-])cc23)-c2ccccc2N1`, in assay [1], the parasite load remaining was 65.2% (inactive) and the viability is 128%. In assay [2], the liver cell % of control was determined as 82.9% and the parasite % of control is 65.2% (inactive).
On to `C=CC(=O)Nc1cccc(N(C)c2ccnc(Nc3ccc(N4CCN(C)CC4)cc3)n2)c1`, for which, in assay [2], the liver cell % of control is 95.1% and the parasite % of control is 6.04% (inactive).
Regarding `NC(=O)c1cccc(-c2cc(Oc3ccc(OC(F)(F)F)cc3)ncn2)c1`, in assay [2], the liver cell % of control came to 101% and the parasite % of control is 113% (inactive).
`CS(=O)(=O)Nc1ccc(-c2ccc(C=C3SC(N)=NC3=O)o2)cc1`: in assay [2], the liver cell % of control was 105% and the parasite % of control was 130% (inactive).
Turning to `O=C(Nc1cccc(-c2csc(Nc3ccc(Cl)cc3)n2)c1)c1ccccc1`, in assay [2], the liver cell % of control was 90.9% and the parasite % of control is 112% (inactive).
Regarding `COc1cc(NC(=O)c2csc(N)n2)cc(C(=O)Nc2cccc(C(F)(F)F)c2)c1`, in assay [2], the liver cell % of control was 88.9% and the parasite % of control is 39.6% (inactive).
